{"source": "paper PMC4336329", "about": "(PLoS ONE, 2015)", "note": "Screen size: about 310,000 compounds; about 2,200 (0.71%) showed an effect of 50% or more. Effects have a minus sign here. For the sample, strong results were picked, then their nearest neighbours and some compounds at random.", "data": [{"target": "human ether-à-go-go-related gene (hERG) potassium channel (human, UniProt Q12809)", "sequence (Q12809 whole entry, looked up)": "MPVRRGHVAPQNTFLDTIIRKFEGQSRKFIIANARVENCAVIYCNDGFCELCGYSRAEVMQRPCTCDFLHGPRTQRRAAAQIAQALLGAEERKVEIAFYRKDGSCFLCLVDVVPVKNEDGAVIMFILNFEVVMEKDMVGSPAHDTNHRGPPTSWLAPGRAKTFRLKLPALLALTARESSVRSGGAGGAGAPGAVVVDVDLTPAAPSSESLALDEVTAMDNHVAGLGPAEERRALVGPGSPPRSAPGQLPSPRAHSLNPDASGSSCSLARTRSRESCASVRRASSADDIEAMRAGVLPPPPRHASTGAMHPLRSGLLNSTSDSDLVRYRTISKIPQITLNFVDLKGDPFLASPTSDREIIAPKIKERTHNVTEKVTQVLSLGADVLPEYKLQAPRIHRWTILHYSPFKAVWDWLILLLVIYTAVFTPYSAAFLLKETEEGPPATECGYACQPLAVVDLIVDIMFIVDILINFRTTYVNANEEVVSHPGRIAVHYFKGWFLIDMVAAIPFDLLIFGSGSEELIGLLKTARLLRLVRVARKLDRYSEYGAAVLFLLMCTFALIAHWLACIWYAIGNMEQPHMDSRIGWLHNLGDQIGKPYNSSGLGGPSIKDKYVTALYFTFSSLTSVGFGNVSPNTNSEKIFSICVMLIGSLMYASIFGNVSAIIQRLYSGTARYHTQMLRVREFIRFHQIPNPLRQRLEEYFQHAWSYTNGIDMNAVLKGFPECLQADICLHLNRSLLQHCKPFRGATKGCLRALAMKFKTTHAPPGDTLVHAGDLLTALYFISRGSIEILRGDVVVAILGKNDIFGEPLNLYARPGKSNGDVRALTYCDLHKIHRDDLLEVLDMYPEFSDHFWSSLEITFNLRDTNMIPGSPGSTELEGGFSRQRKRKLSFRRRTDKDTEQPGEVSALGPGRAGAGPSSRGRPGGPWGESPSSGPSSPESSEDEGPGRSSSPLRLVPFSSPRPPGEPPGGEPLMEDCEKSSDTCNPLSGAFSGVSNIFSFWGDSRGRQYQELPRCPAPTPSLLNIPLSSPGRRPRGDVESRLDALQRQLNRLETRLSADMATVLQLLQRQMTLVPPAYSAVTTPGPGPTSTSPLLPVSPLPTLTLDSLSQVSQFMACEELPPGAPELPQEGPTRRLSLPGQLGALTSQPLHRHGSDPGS", "assay": "primary screen, population patch clamp on CHO cells stably expressing hERG; higher = less effect of the substance", "units": {"hERG current change (%, negative = inhibition) at 1uM": "%"}, "values": [{"molecule": "CCn1c(=O)c(C(=O)CN2CCOCC2)c(N)n(Cc2ccccc2)c1=O", "hERG current change (%, negative = inhibition) at 1uM": -0.674}, {"molecule": "O=C1C2CCCN2C(=O)N1CCN1CCN(c2ccccc2)CC1", "note": "(stereo not drawn)", "hERG current change (%, negative = inhibition) at 1uM": -10.6}, {"molecule": "CC(Sc1nnc(C2CC2)n1C1CC1)C(=O)N(C)Cc1cccc(F)c1", "note": "(stereo not drawn)", "hERG current change (%, negative = inhibition) at 1uM": -2.8}, {"molecule": "CCOC(=O)c1c(CN(CC)CC)n(-c2ccccc2)c2ccc(O)cc12", "hERG current change (%, negative = inhibition) at 1uM": -45.6}, {"molecule": "N=c1c(S(=O)(=O)c2ccccc2)cc2c(=O)n3ccccc3nc2n1C1CCCC1", "hERG current change (%, negative = inhibition) at 1uM": 8.93}, {"molecule": "COc1ccc(C2=NS(=O)(=O)N(C)C(C(=O)N3CCC(C(N)=O)CC3)=C2)cc1", "hERG current change (%, negative = inhibition) at 1uM": -8.49}, {"molecule": "COc1cccc(C(=O)C2CCCN(Cc3cccn3-c3ccccn3)C2)c1", "note": "(stereo not drawn)", "hERG current change (%, negative = inhibition) at 1uM": -84}, {"molecule": "COCCN1Cc2cc3cc(C)ccc3nc2SC1=Nc1ccc(OC)cc1", "hERG current change (%, negative = inhibition) at 1uM": 9.8}, {"molecule": "O=[N+]([O-])c1ccc(N2CCN(c3ccc(F)cc3)CC2)cc1", "hERG current change (%, negative = inhibition) at 1uM": 5.71}, {"molecule": "COc1ccc(N2CCN(CC(O)COc3ccc(F)cc3)CC2)cc1.Cl", "note": "(stereo not drawn)", "hERG current change (%, negative = inhibition) at 1uM": -47.8}, {"molecule": "Cc1ccc(-c2csc3ncnc(N4CCN(C)CC4)c23)cc1C", "hERG current change (%, negative = inhibition) at 1uM": 10.8}, {"molecule": "N=c1c(C(=O)NCc2ccco2)cc2c(=O)n3ccccc3nc2n1CC1CCCO1", "note": "(stereo not drawn)", "hERG current change (%, negative = inhibition) at 1uM": -84.3}, {"molecule": "CC1CN(C(=O)C(Sc2ccccc2)c2ccccc2)CC(C)O1", "note": "(stereo not drawn)", "hERG current change (%, negative = inhibition) at 1uM": 5.46}, {"molecule": "CCOC(=O)C1(CC2CC2)CCN(Cc2cn[nH]c2-c2cccc(F)c2)CC1", "hERG current change (%, negative = inhibition) at 1uM": -57.6}, {"molecule": "Cc1ccc(CN2CCN(Cc3cc4ccccc4o3)CC2CCO)cc1", "note": "(stereo not drawn)", "hERG current change (%, negative = inhibition) at 1uM": -12.5}, {"molecule": "COc1ccc(CCNC(=O)c2[nH]c(C)c(C(C)=O)c2C)cc1", "hERG current change (%, negative = inhibition) at 1uM": 10.9}, {"molecule": "CCn1c(/C=C/N(C(C)=O)c2ccccc2)[n+](CCCS(=O)(=O)[O-])c2cc(Cl)c(Cl)cc21", "hERG current change (%, negative = inhibition) at 1uM": 10.6}, {"molecule": "CCOC(=O)c1cc2c(=O)n3ccccc3nc2n(CCCOC)c1=NC(C)=O", "hERG current change (%, negative = inhibition) at 1uM": -15.6}, {"molecule": "COCCCn1c(=O)/c(=C\\c2ccccc2OC(F)F)s/c1=C(/C#N)C(=O)N1CCOCC1", "hERG current change (%, negative = inhibition) at 1uM": 9.19}, {"molecule": "COc1ccc(OCC(O)CN2CCNCC2)cc1.Cl", "note": "(stereo not drawn)", "hERG current change (%, negative = inhibition) at 1uM": 14.6}, {"molecule": "CN(C)CCCNC(=O)/C(=C\\c1ccc(-c2ccc(Br)cc2)o1)NC(=O)c1ccccc1", "hERG current change (%, negative = inhibition) at 1uM": -82}, {"molecule": "Cc1ccc(C)c2c(SC(C)C(=O)NCc3ccco3)nc(-c3ccccc3)nc12", "note": "(stereo not drawn)", "hERG current change (%, negative = inhibition) at 1uM": -71.2}, {"molecule": "CC(C)c1csc(CN2CCN(Cc3ccccc3)C(CCO)C2)n1", "note": "(stereo not drawn)", "hERG current change (%, negative = inhibition) at 1uM": 10.1}, {"molecule": "COc1ccc(/C=C(/NC(=O)c2ccc([N+](=O)[O-])cc2)C(=O)NCCCN(C)C)cc1", "hERG current change (%, negative = inhibition) at 1uM": -65.3}, {"molecule": "Cc1nn2c(-c3ccccc3)ccnc2c1-c1ccccc1", "hERG current change (%, negative = inhibition) at 1uM": 7.57}, {"molecule": "C=CCn1c(SCC(=O)Nc2sccc2C(N)=O)nc2ccc(Cl)cc2c1=O", "hERG current change (%, negative = inhibition) at 1uM": 1.53}, {"molecule": "Cc1onc(NC(=O)NC(=O)c2c(F)cccc2Cl)c1Br", "hERG current change (%, negative = inhibition) at 1uM": 10.4}, {"molecule": "Cc1ccc(C(C)NC(=O)CSc2ccc(S(=O)(=O)N3CCOCC3)cn2)cc1C", "note": "(stereo not drawn)", "hERG current change (%, negative = inhibition) at 1uM": 5.8}, {"molecule": "O=C1N[C@@H](Cc2cn(S(=O)(=O)c3c(F)c(F)c(F)c(F)c3F)c3ccccc23)C(=O)N[C@H]1Cc1ccccc1", "hERG current change (%, negative = inhibition) at 1uM": 10.7}, {"molecule": "COc1cc2c(=O)n(CCC(=O)NCC3CCCO3)c(=O)n(CC(=O)Nc3ccc(C)c(C)c3)c2cc1OC", "note": "(stereo not drawn)", "hERG current change (%, negative = inhibition) at 1uM": 11.6}, {"molecule": "CCCc1c(C)[nH]c2nc3ccccc3n2c1=O", "hERG current change (%, negative = inhibition) at 1uM": 11.4}, {"molecule": "CCN(CC)c1ccc2ccc(=O)oc2c1", "hERG current change (%, negative = inhibition) at 1uM": 7.92}, {"molecule": "CCS(=O)(=O)N1CCN(c2ccnc3cc(Cl)ccc23)CC1", "hERG current change (%, negative = inhibition) at 1uM": -67.4}, {"molecule": "Fc1cccc(Cc2noc(CN3CCCN(C4Cc5ccccc5C4)CC3)n2)c1", "hERG current change (%, negative = inhibition) at 1uM": -86.9}, {"molecule": "O=C(NCc1ccncc1)/C(=C\\c1ccc(F)cc1)NC(=O)c1ccccc1", "hERG current change (%, negative = inhibition) at 1uM": -52.3}, {"molecule": "CN1C2CCC1CC(OC(=O)c1ccc(Cl)cc1)C2.Cl", "note": "(stereo not drawn)", "hERG current change (%, negative = inhibition) at 1uM": -9.75}, {"molecule": "CCOc1cccc(-c2nn3c(-c4cc(C)[nH]n4)nnc3s2)c1", "hERG current change (%, negative = inhibition) at 1uM": -8.21}, {"molecule": "Cc1c(C(=O)N2CCC(N3CCSCC3)CC2)oc2c(F)cccc12", "hERG current change (%, negative = inhibition) at 1uM": 2.81}, {"molecule": "CCOCCCN(C)C1CCN(C(=O)c2oc3ccccc3c2NC(=O)c2cccc([N+](=O)[O-])c2)CC1", "hERG current change (%, negative = inhibition) at 1uM": -86}, {"molecule": "O=C(N/N=C/c1ccc(OC2CSC2)cc1)c1ccccc1", "hERG current change (%, negative = inhibition) at 1uM": -0.636}, {"molecule": "NC(=O)NCCCC(NC(=O)c1ccc(C#CC2(O)CCCCC2)cc1)C(=O)O", "note": "(stereo not drawn)", "hERG current change (%, negative = inhibition) at 1uM": 8.16}, {"molecule": "CCCCN(CCCNC(=O)c1ccc(CS(=O)(=O)c2c(Cl)cccc2Cl)o1)Cc1ccccc1", "hERG current change (%, negative = inhibition) at 1uM": -30.5}]}]}
